The source made the active and inactive calls.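 Rule for the calls, unless noted: active = fluorescence slope after compound addition differing from the mean of all screened samples at 99.7% confidence, in either direction; inactive = the rest.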
Experiments:
[1] = inhibitors of TNFa-induced NFkB p65 translocation, primary screen, imaging, HUVEC, MLSMR starter and 10KST1 sets (AID 438;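 active = inhibition above 20% together with a positive visual image hit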;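 note: compound added about 3h40 before a 20 min TNFalpha stimulation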;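 for inhibition: signal is the nuclear over cytoplasmic p65 intensity ratio per well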); details: HUVEC TNFa-induced p65 nuclear translocation; cell count: measured here: nuclei count (cytotoxicity indicator), at 2.08 µM; inhibition: at 2 µM, stronger effect = higher value, 0% TNFa-plus-vehicle, 100% no-TNFa wells
[2] = inhibitors of mutant huntingtin aggregation, primary screen, imaging, exon1htt(103Q)mCFP cells, high-content imaging (AID 483;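 active = visual image review flags a hit and inhibition of aggregation exceeds 20%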;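 note: compound exposure lasted 3 days before fixation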;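 for nuclei count: percent of the per-plate median nuclei count of sample wells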); details: exon1htt(103Q)mCFP cell line, aggregate imaging, at 2 µM; inhibition of aggregation: stronger effect = higher value; nuclei count: measured here: cell count, toxicity
[3] = inhibitors of E-selectin induction by TNFa, primary screen, imaging, HUVEC, immunofluorescence, MLSMR starter and 10KST1 sets (AID 487;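 active = visually confirmed hit in the image check and inhibition above 20%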;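 for inhibition: signal is fraction of cell area covered by stained E-selectin grains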;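 for nuclei count: 100% = median nuclei count of all wells on the same plate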); details: HUVEC TNFalpha-induced E-selectin immunofluorescence imaging, at 2 µM; inhibition: stronger effect = higher value; nuclei count: measured here: cell number, toxicity
[4] = target: Voltage-gated potassium channel subunit beta-2 (Rattus norvegicus) (UniProt P62483); assay: KvBeta enzyme negative modulators, primary screen, biochemical, NADPH fluorescence (AID 622;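 active = fluorescence slope higher than the sample average by over 3 SD, cut at about -0.22 in these data, passing the limit was not always enough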;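 note: slope of raw intensity against log time taken from 70 to 1610 s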); details: recombinant KvBeta, 4-cyanobenzaldehyde reduction, at 10 µM, stronger effect = higher value
Chain of Voltage-gated potassium channel subunit beta-2 (Rattus norvegicus) (P62483 whole entry, looked up): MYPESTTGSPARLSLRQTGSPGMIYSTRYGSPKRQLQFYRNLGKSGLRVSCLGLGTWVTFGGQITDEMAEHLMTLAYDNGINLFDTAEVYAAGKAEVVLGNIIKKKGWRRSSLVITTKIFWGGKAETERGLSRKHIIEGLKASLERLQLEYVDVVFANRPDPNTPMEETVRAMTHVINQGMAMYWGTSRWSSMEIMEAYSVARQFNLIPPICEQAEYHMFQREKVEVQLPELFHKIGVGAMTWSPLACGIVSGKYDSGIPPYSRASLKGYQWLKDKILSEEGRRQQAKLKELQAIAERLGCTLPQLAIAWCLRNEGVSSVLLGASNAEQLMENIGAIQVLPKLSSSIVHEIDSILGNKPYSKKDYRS

[5] = target: Voltage-gated potassium channel subunit beta-2 (Rattus norvegicus) (UniProt P62483); assay: KvBeta positive modulators, primary screen, biochemical, NADPH fluorescence (AID 623;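 active = NADPH fluorescence slope more negative than the mean of all samples by about 3 SD, 99.7% confidence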;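 note: fluorescence intensity change per second fitted from 20 to 320 s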); details: Recombinant KvBeta, NADPH fluorescence decrease slope, 10 min; at 10 µM; stronger effect = lower value
[6] = target: Alpha-2C adrenergic receptor (Homo sapiens) (UniProt P18825); assay: modulators of alpha2C/GIRK thallium flux, primary screen, cell-based, HEK293 alpha2C/GIRK1/2 (AID 624); details: thallium flux BTC fluorescence, at 10 µM, actives lie on both sides;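 note: slope of fluorescence ratio to pre-addition baseline per second over 15 to 24 s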
Chain of Alpha-2C adrenergic receptor (Homo sapiens) (P18825 whole entry, looked up): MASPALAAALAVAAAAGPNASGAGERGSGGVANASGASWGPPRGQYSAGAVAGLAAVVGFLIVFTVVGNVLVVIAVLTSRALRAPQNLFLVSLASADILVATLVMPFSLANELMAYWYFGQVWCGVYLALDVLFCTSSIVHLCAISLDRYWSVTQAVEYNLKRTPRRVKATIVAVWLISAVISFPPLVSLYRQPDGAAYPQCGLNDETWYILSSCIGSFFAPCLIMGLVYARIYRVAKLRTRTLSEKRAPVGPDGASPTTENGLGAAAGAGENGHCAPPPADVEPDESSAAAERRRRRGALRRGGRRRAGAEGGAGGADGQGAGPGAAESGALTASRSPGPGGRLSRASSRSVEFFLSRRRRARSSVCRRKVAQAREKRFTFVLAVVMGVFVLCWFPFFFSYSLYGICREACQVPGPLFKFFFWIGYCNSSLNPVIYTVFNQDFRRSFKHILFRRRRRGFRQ

[7] = inhibitors of Sendai virus-induced IRF3 signaling, primary screen, TLR/RLR signaling modifier project, cell-based, Sendai virus stimulus, luciferase, 10K MLSCN set (AID 602276;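 active = inhibition at or above 50% at 10 µM; inactive = inhibition below 50%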;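 note: firefly luciferase from ISG56 promoter only with Renilla not read in this screen; 0% = Sendai virus plus DMSO and 100% = medium plus DMSO without virus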); details: HEK293 RL24 IRF3 luciferase reporter, at 10 µM, stronger effect = higher value
[8] = inhibitors of poly I:C-induced TLR3 signaling, primary screen, cell-based, poly I:C stimulus, luciferase, 10K MLSCN set (AID 602277;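 active = inhibition of the reporter signal at or above 50%; inactive = inhibition below 50%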); details: HEK293-TLR3 RL24 IRF3 luciferase reporter, at 10 µM, stronger effect = higher value

Compound	cell count [1]	inhibition [1]	inhibition of aggregation [2]	nuclei count [2]	inhibition [3]	nuclei count [3]	fluorescence slope [4]	NADPH fluorescence slope [5]	slope [6]	inhibition [7]	inhibition [8]
O=C1c2ccccc2S(=O)(=O)N1CC(O)Cn1c2ccccc2c2ccccc21 (stereo not drawn)	397	1% (inactive)	8.8% (inactive)	105%	-121% (inactive)	118%	-0.421 (inactive)	-4.3e-05 (inactive)	0.00434 (inactive)	5.13% (inactive)	30.2% (inactive)
COc1ccccc1CNS(=O)(=O)c1ccc(NC(C)=O)cc1	601	8.1% (inactive)	-1.3% (inactive)	110%	-57.3% (inactive)	109%	-0.411 (inactive)	-4.2e-05 (inactive)	0.00719 (inactive)	6.03% (inactive)	6.94% (inactive)
O=S(=O)(c1cccs1)N1CCN(C/C=C/c2ccccc2)CC1	359	2.4% (inactive)	-19.8% (inactive)	108%	62.2% (inactive)	94.8%	-0.492 (inactive)	-4.5e-05 (inactive)	0.00442 (inactive)	10.2% (inactive)	9.74% (inactive)
C/C=C/Cn1c(Br)nc2c1c(=O)[nH]c(=O)n2C	650	10.6% (inactive)	-10.8% (inactive)	73%	20.1% (inactive)	103%	-0.625 (inactive)	-4.7e-05 (inactive)	0.00443 (inactive)	15.1% (inactive)	10.7% (inactive)
CCN(CC)c1ccc(NC(=O)c2nc3nc(C)cc(C(F)F)n3n2)cc1	650	-1.9% (inactive)	14.6% (inactive)	98.5%	-10.1% (inactive)	114%	-0.535 (inactive)	-3.4e-05 (inactive)	0.00747 (inactive)	21.5% (inactive)	-6.45% (inactive)
CCCc1cc(=O)[nH]c(SCc2ccccc2)n1	651	6.7% (inactive)	-3.9% (inactive)	99.8%	-110% (inactive)	101%	-0.6 (inactive)	-1.1e-07 (inactive)	0.00614 (inactive)	9.4% (inactive)	30% (inactive)
c1ccc2c(c1)CNC1(CCCCC1)C2	362	-3.4% (inactive)	13% (inactive)	114%	-2.1% (inactive)	103%	-0.552 (inactive)	2.5e-05 (inactive)	0.00453 (inactive)	13.3% (inactive)	14.2% (inactive)
COc1ccc(-n2c(SCc3ccc(C#N)cc3)nnc2-c2ccccn2)cc1	692	-5.8% (inactive)	-4.4% (inactive)	105%	-18.8% (inactive)	118%	-0.599 (inactive)	-3.8e-05 (inactive)	0.00521 (inactive)	-1.12% (inactive)	11.2% (inactive)
CC1(C)NC(=O)N(CN2C(=O)NC(C)(C)C2=O)C1=O	579	-7.9% (inactive)	-22.5% (inactive)	114%	28.8% (inactive)	110%	-0.415 (inactive)	-3.4e-05 (inactive)	0.00531 (inactive)	7.1% (inactive)	9.34% (inactive)
CC(NC(=O)Nc1ccccc1)C(c1cccs1)N1CCOCC1 (stereo not drawn)	606	-0.5% (inactive)	-6.2% (inactive)	97.6%	-2.9% (inactive)	111%	-0.6 (inactive)	-9.3e-06 (inactive)	0.00654 (inactive)	1.55% (inactive)	31% (inactive)
COC(=O)c1cc(-c2c(C)oc3cc(O)ccc3c2=O)c(C)o1	609	-2.2% (inactive)	-24% (inactive)	114%	-117% (inactive)	167%	-0.129 (active)	2.7e-05 (inactive)	0.0074 (inactive)	4.96% (inactive)	1.06% (inactive)
O=S(=O)(Nc1ccc2c(c1)OCO2)c1ccc(Br)s1	285	-5.5% (inactive)	14.8% (inactive)	92.9%	8.4% (inactive)	95.6%	-0.31 (inactive)	1.5e-05 (inactive)	0.00308 (inactive)	0.155% (inactive)	-19.3% (inactive)
CCc1ccccc1NC(=O)CSc1ncn[nH]1	306	9% (inactive)	-8.6% (inactive)	101%	40% (inactive)	102%	-0.397 (inactive)	-1.9e-06 (inactive)	0.00367 (inactive)	1.64% (inactive)	32.7% (inactive)

Source: PubChem BioAssay
